According to PubChem BioAssay (NCI):
Compounds without any hit were thinned out: in the full panel of roughly 83,000, 20% have a hit.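 A percent growth of 40 corresponds to 60% growth inhibition; 0 means no net growth; -100 means all cells died. Active threshold: below 10.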 Activity calls are given as the source filed them.

Tests used:
Assay in all cases: NCI-60 one-dose screen, 48 h (100 = growth as untreated, 0 = no growth, -100 = all killed)
Details in all cases: 10 µM unless noted
SR leukemia = test system: SR leukemia
OVCAR-8 ovarian = test system: OVCAR-8 ovarian
OVCAR-5 ovarian = test system: OVCAR-5 ovarian
OVCAR-4 ovarian = test system: OVCAR-4 ovarian
SK-OV-3 ovarian = test system: SK-OV-3 ovarian
IGROV1 ovarian = test system: IGROV1 ovarian
HS 578T breast = test system: HS 578T breast
NCI/ADR-RES ovarian = test system: NCI/ADR-RES ovarian
T-47D breast = test system: T-47D breast
BT-549 breast = test system: BT-549 breast
MDA-MB-435 melanoma = test system: MDA-MB-435 melanoma
SW-620 colon = test system: SW-620 colon
MCF7 breast = test system: MCF7 breast
HCT-116 colon = test system: HCT-116 colon
HCC-2998 colon = test system: HCC-2998 colon
KM12 colon = test system: KM12 colon
OVCAR-3 ovarian = test system: OVCAR-3 ovarian

Measured: growth

Cc1ccc(-c2nc(N3CCN(C(=O)Nc4ccc(Cl)c(C(F)(F)F)c4)CC3)c3ccccc3n2)cc1
inactive: SR leukemia 75% | OVCAR-8 ovarian 73.6% | OVCAR-5 ovarian 86.9% | OVCAR-4 ovarian 77.8% | SK-OV-3 ovarian 81.7% | IGROV1 ovarian 78.2% | HS 578T breast 82.2% | NCI/ADR-RES ovarian 69.1% | T-47D breast 70.3% | BT-549 breast 93.6% | MDA-MB-435 melanoma 79.7% | SW-620 colon 84.8% | MCF7 breast 62% | HCT-116 colon 67.5% | HCC-2998 colon 85.3% | KM12 colon 82.9%

COc1ccc2nc(NCCCNCCO)c3sc4ccc(F)cc4c(=O)c3c2c1
active: SR leukemia -35.1% | OVCAR-8 ovarian 6.89% | OVCAR-4 ovarian -54.3% | OVCAR-3 ovarian -64.6% | MDA-MB-435 melanoma -69% | SW-620 colon -66.4% | HCT-116 colon -67.2% | HCC-2998 colon -82.9% | KM12 colon -58.7%
inactive: OVCAR-5 ovarian 81.7% | SK-OV-3 ovarian 90.1% | IGROV1 ovarian 41.3% | HS 578T breast 63.5% | NCI/ADR-RES ovarian 30.3% | T-47D breast 72.2% | MCF7 breast 17.8%

Cc1ccc2sc3c(NCCN)nc4ccccc4c3c(=O)c2c1
active: SR leukemia -13.4% | SW-620 colon -61.9% | HCT-116 colon 7.89% | HCC-2998 colon -33%
inactive: OVCAR-8 ovarian 80.1% | OVCAR-5 ovarian 97% | OVCAR-4 ovarian 67% | SK-OV-3 ovarian 88.4% | IGROV1 ovarian 72.4% | OVCAR-3 ovarian 63% | HS 578T breast 85% | T-47D breast 65.6% | BT-549 breast 88.1% | MDA-MB-435 melanoma 46.2% | MCF7 breast 47.9% | KM12 colon 14.1%

O=C(Nc1ccc(I)cc1F)c1cc(I)ccc1O
active: SR leukemia 3.39% | HS 578T breast 3.07% | NCI/ADR-RES ovarian 5.58% | T-47D breast -0.561% | BT-549 breast -9.42% | MDA-MB-435 melanoma 2.77% | MCF7 breast 3.31% | HCT-116 colon 5.17% | KM12 colon 2.37%
inactive: OVCAR-8 ovarian 12.7% | OVCAR-5 ovarian 21.6% | OVCAR-4 ovarian 22.3% | SK-OV-3 ovarian 13.9% | IGROV1 ovarian 18.4% | SW-620 colon 10.8% | HCC-2998 colon 17.6%

COc1cc2cc(Oc3ccc(NC(=O)Nc4ccc(F)c(C(F)(F)F)c4)cc3)c(C)nc2cc1OCCN1CCOCC1
inactive: OVCAR-8 ovarian 13.8% | OVCAR-5 ovarian 66.9% | OVCAR-4 ovarian 27.3% | SK-OV-3 ovarian 41.3% | IGROV1 ovarian 32.7% | HS 578T breast 65.8% | NCI/ADR-RES ovarian 12% | T-47D breast 21.8% | BT-549 breast 40.3% | MDA-MB-435 melanoma 16.5% | SW-620 colon 15.5% | HCC-2998 colon 44.9% | KM12 colon 11.2%
active: SR leukemia -15.2% | MCF7 breast 3.62% | HCT-116 colon 9.66%

CCCCn1c(-c2ccc(C(=O)O/N=C(\N)c3ccc(OC)cc3)cc2)nc(-c2ccccc2)c1-c1ccccc1
inactive: OVCAR-5 ovarian 24.1% | OVCAR-4 ovarian 23.1% | SK-OV-3 ovarian 87% | BT-549 breast 11.7%
active: SR leukemia -47.4% | OVCAR-8 ovarian -16.8% | IGROV1 ovarian -70.2% | OVCAR-3 ovarian -6.99% | HS 578T breast -8.31% | T-47D breast -31.8% | SW-620 colon 5.52% | MCF7 breast -24.7% | HCT-116 colon -33.6% | HCC-2998 colon 1.5% | KM12 colon 9.02%

O=c1c2cc(F)ccc2sc2c(N3CCCCC3)nc3ccccc3c12
inactive: SR leukemia 121% | OVCAR-8 ovarian 99.6% | OVCAR-5 ovarian 98.4% | OVCAR-4 ovarian 116% | SK-OV-3 ovarian 103% | IGROV1 ovarian 101% | HS 578T breast 105% | NCI/ADR-RES ovarian 101% | T-47D breast 105% | MDA-MB-435 melanoma 107% | SW-620 colon 104% | MCF7 breast 95.8% | HCT-116 colon 90.9% | HCC-2998 colon 101% | KM12 colon 105%

CCCCn1c(=O)c(-c2cc(-c3ccc(Cl)cc3)nc(-c3ccc(Cl)cc3)c2)cc2ccc(Cl)cc21
inactive: SR leukemia 98.1% | OVCAR-8 ovarian 108% | OVCAR-5 ovarian 94.1% | OVCAR-4 ovarian 109% | SK-OV-3 ovarian 99.6% | IGROV1 ovarian 105% | OVCAR-3 ovarian 112% | HS 578T breast 108% | T-47D breast 99.6% | BT-549 breast 105% | MDA-MB-435 melanoma 103% | SW-620 colon 100% | MCF7 breast 93.1% | HCT-116 colon 105% | HCC-2998 colon 103% | KM12 colon 99.3%

Cc1cccc(NCc2cn(-c3ccc(C(=O)O)cc3)nc2-c2ccc(C(=O)O)cc2)n1
inactive: SR leukemia 111% | OVCAR-8 ovarian 110% | OVCAR-5 ovarian 95.2% | OVCAR-4 ovarian 105% | SK-OV-3 ovarian 110% | IGROV1 ovarian 105% | HS 578T breast 96.9% | NCI/ADR-RES ovarian 108% | T-47D breast 100% | BT-549 breast 104% | MDA-MB-435 melanoma 101% | SW-620 colon 99.9% | MCF7 breast 97.4% | HCT-116 colon 107% | HCC-2998 colon 112% | KM12 colon 102%

CC1=C(SCCC(=O)OC(C[Se]C2=C(C)C(=O)c3ccccc3C2=O)C(=O)NC(C)(C)C)C(=O)c2ccccc2C1=O (centres undefined)
active: OVCAR-8 ovarian -79.4% | OVCAR-5 ovarian -68.9% | OVCAR-4 ovarian -91.5% | SK-OV-3 ovarian -100% | IGROV1 ovarian -27.9% | OVCAR-3 ovarian -97.6% | HS 578T breast -21.3% | NCI/ADR-RES ovarian -68.6% | T-47D breast -52.9% | MDA-MB-435 melanoma -86.8% | SW-620 colon -80% | MCF7 breast -63.5% | HCT-116 colon -70.9% | HCC-2998 colon -82.8% | KM12 colon -94.6%
inactive: SR leukemia 18.7%

CCC(=O)Nc1ccc(-c2nc(-c3cccc(OC)c3)c(-c3ccnc(Br)c3)[nH]2)cc1
inactive: SR leukemia 25.3% | OVCAR-8 ovarian 58.2% | OVCAR-5 ovarian 87% | OVCAR-4 ovarian 46.8% | SK-OV-3 ovarian 101% | IGROV1 ovarian 81% | HS 578T breast 39.2% | NCI/ADR-RES ovarian 67.9% | T-47D breast 28.4% | BT-549 breast 77.4% | SW-620 colon 80.4% | MCF7 breast 25.5% | HCT-116 colon 63.7% | HCC-2998 colon 69% | KM12 colon 43.2%

COC(=O)Nc1ccc(-c2nc(-c3cccc(OC)c3)c(-c3ccnc(Br)c3)[nH]2)cc1
active: SR leukemia 3.64%
inactive: OVCAR-8 ovarian 48% | OVCAR-5 ovarian 85.6% | OVCAR-4 ovarian 51.5% | SK-OV-3 ovarian 88.1% | IGROV1 ovarian 72.5% | OVCAR-3 ovarian 70.2% | HS 578T breast 33.4% | T-47D breast 22.2% | BT-549 breast 72.7% | SW-620 colon 74.5% | MCF7 breast 33.1% | HCT-116 colon 54.2% | HCC-2998 colon 71.5% | KM12 colon 48%

CCCCn1c(=O)c(-c2cc(-c3ccc(Cl)cc3)nc(-c3ccc(Cl)cc3)c2)cc2cc(Cl)ccc21
inactive: SR leukemia 106% | OVCAR-8 ovarian 101% | OVCAR-5 ovarian 98.4% | OVCAR-4 ovarian 105% | SK-OV-3 ovarian 102% | IGROV1 ovarian 103% | OVCAR-3 ovarian 117% | HS 578T breast 108% | T-47D breast 103% | BT-549 breast 106% | MDA-MB-435 melanoma 103% | SW-620 colon 99.7% | MCF7 breast 98.4% | HCT-116 colon 106% | HCC-2998 colon 102% | KM12 colon 102%

Cc1ccc(-c2nc(N3CCN(CC(=O)Nc4ccc(Cl)cc4)CC3)c3ccccc3n2)cc1
inactive: SR leukemia 79.1% | OVCAR-8 ovarian 92.3% | OVCAR-5 ovarian 93.9% | OVCAR-4 ovarian 96.2% | SK-OV-3 ovarian 94.3% | OVCAR-3 ovarian 97.8% | HS 578T breast 92.6% | NCI/ADR-RES ovarian 84.5% | T-47D breast 80.2% | BT-549 breast 102% | MDA-MB-435 melanoma 96.4% | SW-620 colon 97.5% | MCF7 breast 77.5% | HCT-116 colon 89.9% | HCC-2998 colon 82.4% | KM12 colon 92.4%

CCC(C)(c1cc(C(C)(C)C)c(O)c(C(C)(C)C)c1)c1cc(C(C)(C)C)c(O)c(C(C)(C)C)c1
inactive: SR leukemia 90.4% | OVCAR-8 ovarian 102% | OVCAR-5 ovarian 94.5% | OVCAR-4 ovarian 103% | SK-OV-3 ovarian 100% | OVCAR-3 ovarian 109% | HS 578T breast 97% | NCI/ADR-RES ovarian 102% | T-47D breast 84.2% | BT-549 breast 104% | MDA-MB-435 melanoma 105% | SW-620 colon 102% | MCF7 breast 92.5% | HCT-116 colon 99.2% | HCC-2998 colon 110% | KM12 colon 100%

CN(C)CCCNc1nc2ccccc2c2c(=O)c3cc(F)ccc3sc12
active: SR leukemia -37.9% | MDA-MB-435 melanoma -79.7% | SW-620 colon -51.4% | HCT-116 colon -47% | HCC-2998 colon -80.4% | KM12 colon 3.81%
inactive: OVCAR-8 ovarian 45.3% | OVCAR-5 ovarian 73.7% | OVCAR-4 ovarian 36.6% | SK-OV-3 ovarian 78.1% | OVCAR-3 ovarian 26% | HS 578T breast 46.7% | NCI/ADR-RES ovarian 43% | T-47D breast 43.1% | BT-549 breast 100% | MCF7 breast 18.5%

Cc1ccc2sc3c(NCCCN)nc4ccccc4c3c(=O)c2c1
inactive: OVCAR-8 ovarian 38.3% | OVCAR-5 ovarian 85.8% | OVCAR-4 ovarian 28% | SK-OV-3 ovarian 90.2% | HS 578T breast 59.8% | NCI/ADR-RES ovarian 39.4% | T-47D breast 54.6% | BT-549 breast 96.8%
active: SR leukemia -31.8% | OVCAR-3 ovarian 2.61% | MDA-MB-435 melanoma -71.7% | SW-620 colon -79.7% | MCF7 breast -21.2% | HCT-116 colon -53.2% | HCC-2998 colon -86.1% | KM12 colon -74.6%

CCc1cccc2c1S/C(=C/c1ccc(OC)cc1)C2=O
inactive: SR leukemia 15.1% | OVCAR-8 ovarian 55.9% | OVCAR-5 ovarian 76% | OVCAR-4 ovarian 59.4% | SK-OV-3 ovarian 79.3% | OVCAR-3 ovarian 23.8% | HS 578T breast 41.5% | NCI/ADR-RES ovarian 30.2% | T-47D breast 53.9% | BT-549 breast 55.5% | SW-620 colon 30% | MCF7 breast 22.3% | HCT-116 colon 34.3% | HCC-2998 colon 77.7% | KM12 colon 28.6%

Cn1cc(-c2cc3ncnc(Nc4ccc(CC(=O)Nc5cc(C(C)(C)C)on5)cc4)c3s2)cn1
inactive: SR leukemia 10.9% | OVCAR-8 ovarian 40.7% | OVCAR-5 ovarian 61.6% | OVCAR-4 ovarian 34.7% | SK-OV-3 ovarian 10.4% | OVCAR-3 ovarian 36.6% | HS 578T breast 15.6% | NCI/ADR-RES ovarian 60.6% | T-47D breast 30.7% | BT-549 breast 52.5% | MDA-MB-435 melanoma 40.7% | SW-620 colon 38.8% | MCF7 breast 41.5% | HCT-116 colon 21.8% | HCC-2998 colon 99.1% | KM12 colon 19.1%
